Shown are actives, neighbours in structure and some others; about 10% of the full set was active somewhere.
BAZ2B block: inhibitors of human BAZ2B bromodomain. Q9UIF8. AlphaScreen BAZ2B-H3K14Ac peptide displacement. Potency, µM (titrated, usually from 114 µM), inactives show at the top dose activity change, negative = inhibition, actives largely listed as inhibitors. 360,000 compounds, 4.4% hits; note: potency is the fitted concentration of half-maximal effect; % is set by controls: 0 for no effect and ±100 for the full control effect; nearly all actives have a fitted effect of over 60% in size
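Complex of BAZ2B and biotin-H3K14Ac (50 nM apiece) forms over 30 min at RT, then faces library compounds up to 110 uM for another 30 min; AlphaScreen beads added, 20 min dark incubation, luminescence read.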
G9a inh: inhibitors of human histone lysine methyltransferase G9a; AID 504332; Potency, µM (highest dose often 102 µM), for the others: at the highest dose activity, negative = inhibition, hits mostly inhibitors; 350,000 compounds, 8.8% hits; G9a H3K9 monomethylation, AlphaScreen, 2 h; note: potency is the fitted concentration of half-maximal effect; % is set by controls: 0 for no effect and ±100 for the full control effect; nearly all actives have a fitted effect of over 75% in size
Target sequence (Q96KQ7 913-1193 limits assumed): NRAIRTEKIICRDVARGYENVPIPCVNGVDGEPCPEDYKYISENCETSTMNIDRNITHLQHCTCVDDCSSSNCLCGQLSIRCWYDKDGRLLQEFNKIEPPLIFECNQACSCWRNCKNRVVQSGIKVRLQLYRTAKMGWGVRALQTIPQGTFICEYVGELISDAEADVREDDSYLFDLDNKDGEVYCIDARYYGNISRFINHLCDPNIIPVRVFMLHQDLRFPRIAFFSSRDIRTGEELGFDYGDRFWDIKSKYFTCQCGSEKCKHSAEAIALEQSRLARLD
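Using a bead-based AlphaScreen, monomethylated H3K9 product from 2 h room-temperature reactions (G9a 20 nM, peptide 500 nM, SAM 20 uM) was detected with 0.5 ug/mL rabbit anti-H3K9me1 antibody.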
HP1b binding inh: inhibitors of HP1-beta chromodomain binding to methylated histone tails; AlphaScreen HP1-beta / biotin-H3K9me3 peptide binding; Potency, µM (highest dose often 114 µM), without a hit: at the highest dose activity change, negative = inhibition, most hits filed as inhibitors; P83916; 390,000 compounds, 0.56% hits; note: potency is the fitted concentration of half-maximal effect; nearly all actives have a fitted effect of over 70% in size
Target sequence (P83916 whole entry, looked up): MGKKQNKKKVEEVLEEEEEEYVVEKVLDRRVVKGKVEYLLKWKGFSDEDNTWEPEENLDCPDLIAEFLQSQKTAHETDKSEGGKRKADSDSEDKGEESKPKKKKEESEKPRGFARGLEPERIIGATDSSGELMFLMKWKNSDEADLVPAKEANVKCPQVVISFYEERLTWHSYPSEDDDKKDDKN
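AlphaScreen: HP1-beta (50 nM) preformed 30 min with biotin-H3(1-18)K9me3 peptide (50 nM) in PBS pH 7.4, 0.01% Tween-20. Compound added for 30 min at RT, then streptavidin donor/nickel chelate acceptor beads (10 ug/mL) for 30 min.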
Six1-Eya2 inh: Six1/Eya2 interaction inhibition. Q15475+O00167. AlphaScreen GST-Six1/His-Eya2 binding, biochemical; hits give low values. activity change, % (no concentration beside the values). 360,000 compounds, 0.56% hits. AID 651725; in the data active = activity change below about -65%; inconclusive = mostly about -30% to -63%; note: % is set by controls: 0 for no effect and ±100 for the full control effect
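Six1/Eya2 binding was read as AlphaScreen signal after compounds were pinned into GST-Six1 plus His-tagged Eya2 (5X stock 250/500 nM) in pH 8.0 Tris/NaCl/TCEP buffer, beads added, then incubated 1 h, 37 C, dark.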
JMJD2A Tudor: blocks the human JMJD2A Tudor domain | O75164 | AlphaScreen JMJD2A-Tudor / H3K4me3 peptide binding | Potency, µM (highest dose often 114 µM), for the others: at the highest dose activity change, negative = inhibition, actives largely listed as inhibitors | 390,000 compounds, 4.4% hits; note: potency is the fitted concentration of half-maximal effect; % is set by controls: 0 for no effect and ±100 for the full control effect; nearly all actives have a fitted effect of over 50% in size
CtBP-E1A inh: CtBP/E1A binding inhibition; AlphaScreen GST-E1A/His-CtBP binding, 1536-well; hits give low values; activity change, % (no concentration beside the values); 340,000 compounds, 0.49% hits; AID 651724; in the data active = activity change below about -65%; inconclusive = mostly about -30% to -63%; note: % is set by controls: 0 for no effect and ±100 for the full control effect
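Protein mix (5X: 125 nM each GST-E1A, His-CtBP) was incubated with pinned compound 2 h at 37 deg C in dark, in 50 mM Tris pH 8.0 buffer with 300 mM NaCl. Glutathione donor and nickel acceptor beads followed; AlphaScreen signal read after 1 h.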
An asterisk follows results filed as active; ? = inconclusive; / = not tested or not shown; ! = not active in a repeat; [ ] = remark or other dose. Unless noted, calls come from the whole dose curve; as a rule, active = well fitted inhibition curve with a large enough effect; inconclusive = small, poorly fitted or top-dose-only effect; inactive = no such curve, though single readings can be large or run the other way.

SMILES	BAZ2B block	G9a inh	HP1b binding inh	Six1-Eya2 inh	JMJD2A Tudor	CtBP-E1A inh
CCOc1ccc(NC(=O)CN(C)C(=O)c2ccc3[nH]c4c(c3c2)CC(C)CC4)cc1OCC (configuration not stated)	?	35µM*	?	?	?	1
COc1ccccc1CC(=O)NNC(=O)c1cccs1	-3%	3%	47%	20	-13%	1
O=C(N/N=C\c1ccc([N+](=O)[O-])o1)c1cncc(Br)c1	-1%	0%	14%	?	11%	?
Cc1ccc(CNC(=O)CCCCn2c(=O)c3ccccc3n(Cc3c(C)cc(C)cc3C)c2=O)cc1	4%	0%[59 µM]	7%	/	4%	/
COc1ccc2nc(/C=N/NC(=O)CCNC(=O)OC(C)(C)C)ccc2c1	-15%	32µM*	13%	-17	-24%	-19
CCOC(=O)C1=C(O)/C(=C\c2ccc(CNC(=O)C(=O)Nc3ccc(C)c(C)c3)o2)N=C1C	-39%	45µM*	/	/	/	/
CN1CCN(/N=C/c2c3ccccc3c(Cl)c3ccccc23)CC1	20µM*	35µM*	?	?	40µM*	0
CC(=O)Nc1ccc(NC(=O)C(C)OC(=O)C2(c3ccc(Cl)cc3)CCCC2)cc1 (configuration not stated)	-24%	50µM*	20%	2	-29%	-2
CCOc1ccc(CN2CCN(C(=O)c3cccc4ccccc34)CC2)cc1	45µM*	14µM*	?	-6	25µM*	-12
O=C1C=C(C2CCCCC2)C(=O)c2ccccc21	/	/	?	-7	40µM*	-14
CC(Sc1nnc(-c2ccco2)o1)C(=O)NCCC1=CCCCC1 (configuration not stated)	-2%	50µM*	44%	0	-5%	2
Cc1nn(CCC(=O)N2CCN(c3ccccc3)CC2)c(C)c1S(=O)(=O)N1CCCC1	-37%	-20%[12.7 µM]	11%	/	-8%	/
Cc1ccc(CNC(=O)c2cc3sccc3n2Cc2ccc(Cl)cc2)cc1	-9%	?	27%	/	-13%	/
O=C(O)CCCCCN1C(=O)/C(=C\c2ccc(-c3ccc(Cl)cc3)o2)SC1=S	?	?	40µM*	-7	32µM*	4
COc1cc2c(C(=O)NCc3ccc(C)o3)cn(CC(C)C)c(=O)c2cc1OC	4%[57.1 µM]	45µM*	10%	-1	-21%	-9
O=C(CSc1nc(-c2ccc(F)cc2)[nH]c1-c1ccccc1)Nc1ccccc1	-3%	-2%[59 µM]	19%	/	-5%	/
CCOC(=O)c1c(S(=O)(=O)N2CCC(C(=O)Nc3cccc(C#N)c3)CC2)c(C)n(C)c1C	-8%	-5%[59 µM]	12%	/	-16%	/
Cc1cc(C(=O)COC(=O)c2cccn2C)c(C)n1Cc1ccco1	45µM*	18µM*	?	?	50µM*	/
NNc1nc(NCc2ccccc2)nc(N2CCOCC2)n1	79µM*	2%[59 µM]	26%	-7	?	-5
CSc1ccccc1OCc1cc(C(=O)N2CCc3[nH]cnc3C2c2ccccn2)no1 (configuration not stated)	56µM*	?	?	?	18µM*	-27
CCOC(=O)CSc1nc2ccc(NC(=O)c3ccccc3F)cc2s1	12%	-1%[59 µM]	68%	/	15%	/
O=C1c2ccccc2C(=O)C1c1cc2ccccc2cn1	/	/	65%	/	-23%	/
OC(c1ccccc1)C(Nc1ccccn1)c1ccccc1 (configuration not stated)	/	/	29%	10	-11%	2
CC(=O)c1ccc(NC(=O)C2CCC(CNS(=O)(=O)c3cccc4nsnc34)CC2)cc1 (configuration not stated)	-26%	-27%[59 µM]	26%	/	-18%	/
O=c1c(-c2ccc(F)c(F)c2)nc2cncnc2n1Cc1ccc(F)cc1	/	-7%[12.7 µM]	/	/	/	/
OC1CCCN(Cc2cccc3ccccc23)C1 (configuration not stated)	3%	-9%[59 µM]	29%	0	7%	4
CCCn1c(SCc2ccc(Cl)cc2)nc2c1c(=O)[nH]c(=O)n2C	-9%	50µM*	9%	-3	-3%	-1
CCOC(=O)N1CCC(N2CCN(S(=O)(=O)c3ccc4ccccc4c3)CC2)CC1	?	8.9µM*	?	-11	0.89µM*	-23
Cc1ccc(-c2nnc3ccc(SC(C)C(=O)O)nn23)cc1 (configuration not stated)	-30%	3.5µM*	?	-4	40µM*	2
CCCCCC(=O)Nc1nc(C)c(-c2csc(Nc3cc(OC)ccc3OC)n2)s1	28µM*	7.1µM*	?	-19	50µM*	?

Bioassay records: PubChem BioAssay, National Center for Advancing Translational Sciences (NCATS)
